PLK1 PBD inh: qHTS for Inhibitors of PLK1-PDB (polo-like kinase 1 - polo-box domain): Primary Screen | Serine/threonine-protein kinase PLK1 (Homo sapiens), P53350 | Plk1 PBD binding of FITC phosphopeptide, fluorescence polarization | Potency, µM, hits mostly inhibitors | 2.8% of 360,000 active | AID 720504, 2013; further: series mostly up to about 57 µM; nearly all actives have a fitted effect of over 65% in size
JMJD2A Tudor inh: qHTS Assay for Inhibitors of JMJD2A-Tudor Domain. Potency, µM (highest dose often 114 µM), actives largely listed as inhibitors. Lysine-specific demethylase 4A (Homo sapiens), O75164. AlphaScreen JMJD2A-Tudor / H3K4me3 peptide binding. 4.4% of 390,000 active; further: nearly all actives have a fitted effect of over 50% in size
G9a inh: qHTS Assay for Inhibitors of Histone Lysine Methyltransferase G9a; Potency, µM (highest dose often 102 µM), actives largely listed as inhibitors; G9a H3K9 monomethylation, AlphaScreen, 2 h; Histone-lysine N-methyltransferase EHMT2 (Homo sapiens), Q96KQ7; AID 504332, 2011; 8.8% of 350,000 active; further: nearly all actives have a fitted effect of over 75% in size
Target sequence (Q96KQ7 913-1193 limits assumed): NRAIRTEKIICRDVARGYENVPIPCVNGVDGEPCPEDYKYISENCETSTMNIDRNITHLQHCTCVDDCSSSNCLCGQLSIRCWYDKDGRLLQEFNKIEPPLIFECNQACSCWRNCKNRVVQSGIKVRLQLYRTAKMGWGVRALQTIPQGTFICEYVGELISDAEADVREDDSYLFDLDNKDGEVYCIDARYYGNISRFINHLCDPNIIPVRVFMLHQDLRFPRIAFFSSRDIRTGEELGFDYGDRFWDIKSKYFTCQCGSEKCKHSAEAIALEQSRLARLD
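AlphaScreen read-out: biotin-H3K9 peptide (500 nM) methylation by 20 nM enzyme with 20 uM SAM, 2 h at room temperature after 15 min compound preincubation; anti-monomethyl H3K9 antibody plus donor/acceptor beads, 10 min dark.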
BAZ2B inh: qHTS Assay for Inhibitors of BAZ2B. AlphaScreen BAZ2B-H3K14Ac peptide displacement. Potency, µM (doses to about 114 µM), most hits filed as inhibitors. 4.4% of 360,000 active; further: nearly all actives have a fitted effect of over 60% in size
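Inhibition is scored as reduced AlphaScreen emission. The BAZ2B/b-H3(5-23)K14Ac complex (50 nM each) in PBS pH 7.4, 0.01% Tween-20 meets compound (up to 110 uM) for 30 min at RT before bead addition.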
VDR inh: Inhibitors of the vitamin D receptor (VDR): qHTS; AID 504847, 2011; Vitamin D3 receptor (Homo sapiens), P11473; Potency, µM, actives largely listed as inhibitors; VDR-SRC2-3 peptide fluorescence polarization, 2 h; 0.93% of 400,000 active
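The screen uses fluorescence polarization to detect compounds that interfere with recruitment of the SRC2-3 coactivator peptide to VDR; plates are read after 2 h at room temperature.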
HP1b chromo inh: HTS for Inhibitors of HP1-beta Chromodomain Interactions with Methylated Histone Tails; Potency, µM (series often up to 114 µM), actives largely listed as inhibitors; 0.56% of 390,000 active; AlphaScreen HP1-beta / biotin-H3K9me3 peptide binding; Chromobox protein homolog 1 (Homo sapiens), P83916; further: nearly all actives have a fitted effect of over 70% in size
Target sequence (P83916 whole entry, looked up): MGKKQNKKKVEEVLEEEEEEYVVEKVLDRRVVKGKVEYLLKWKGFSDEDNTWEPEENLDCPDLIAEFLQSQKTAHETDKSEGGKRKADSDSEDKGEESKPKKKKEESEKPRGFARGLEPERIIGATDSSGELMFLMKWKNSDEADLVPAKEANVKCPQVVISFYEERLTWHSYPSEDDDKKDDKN
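AlphaScreen: HP1-beta (50 nM) preformed 30 min with biotin-H3(1-18)K9me3 peptide (50 nM) in PBS pH 7.4, 0.01% Tween-20. Compound added for 30 min at RT, then streptavidin donor/nickel chelate acceptor beads (10 ug/mL) for 30 min.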
Numbers stand for hits; ! = not active in a repeat; [ ] = remark or other dose. The list is not random: actives were taken first. Their share in the collection is about 11%. The call rests on the fitted dose curve; in most records, active means well fitted curve in the direction sought with a large enough effect; inconclusive means small, poorly fitted or top-dose-only effect, or another doubt; inactive means no such curve, though single readings can be large; an effect the other way counts as inactive or inconclusive.

Results for COc1ccccc1-c1nnc(NC(=O)CCS(=O)(=O)c2ccc(F)cc2)o1 ?
PLK1 PBD inh: inactive

How did O=C(Nn1cc(C(=O)Nc2ccccc2F)c2ccccc2c1=O)c1cnccn1 do in these assays?
PLK1 PBD inh: inactive; JMJD2A Tudor inh: 28µM; G9a inh: inactive; BAZ2B inh: 28µM; VDR inh: inactive; HP1b chromo inh: inactive

How did COc1cccc(CCNC(=O)c2c(O)nc3ccccn3c2=O)c1 do in these assays?
JMJD2A Tudor inh: inactive; G9a inh: inactive; BAZ2B inh: inactive; VDR inh: inactive; HP1b chromo inh: inactive

What do the screens show for `O=c1[nH]c(=O)n(C2CCCCC2)c(O)c1C1=Nc2ccccc2SC(c2ccc(Cl)cc2)C1` (configuration not stated)?
JMJD2A Tudor inh: inactive; G9a inh: inactive; BAZ2B inh: inactive; VDR inh: inactive; HP1b chromo inh: inactive

Results for COc1ccccc1CNC(=O)/C=C/c1ccc(Br)o1 ?
PLK1 PBD inh: inactive; JMJD2A Tudor inh: inactive; G9a inh: 28µM; BAZ2B inh: inconclusive; VDR inh: inactive; HP1b chromo inh: inactive

What do the screens show for `CCN1C(=O)C=CC1=O`?
G9a inh: 1µM!; VDR inh: inactive

Results for COC(=O)/C=C/C(C)=C/C=C/C(C)=C/C=C/C=C(C)/C=C/C=C(C)/C=C/C(=O)O ?
VDR inh: 89.1µM

How did COc1ccc(NC(=O)N2CCCC3(CCN(C(C)=O)CC3)C2)cc1 do in these assays?
G9a inh: inactive[12.7 µM]; VDR inh: inactive

How did O=C(c1ccc(-c2ccccc2Cl)o1)N1CCN(c2ccccc2O)CC1 do in these assays?
PLK1 PBD inh: inactive; JMJD2A Tudor inh: inconclusive; G9a inh: 17.8µM; BAZ2B inh: inconclusive; VDR inh: inactive; HP1b chromo inh: inactive

What do the screens show for `O=C1CNC(=O)/C1=C\c1ccc(O)cc1`?
PLK1 PBD inh: inactive; JMJD2A Tudor inh: inactive; G9a inh: inconclusive; BAZ2B inh: inactive; VDR inh: inactive; HP1b chromo inh: inactive

How did CCOC(=O)C(NC(=O)CCl)(Nc1sc(C)c(CC)c1C#N)C(F)(F)F (configuration not stated) do in these assays?
PLK1 PBD inh: inactive; JMJD2A Tudor inh: inactive; G9a inh: 25µM; BAZ2B inh: inactive; VDR inh: inactive; HP1b chromo inh: inactive

Results for CN(C)C(=O)n1nnnc1Cc1ccc(-c2ccccc2)cc1 ?
G9a inh: inactive; VDR inh: inactive

How did CN1CCN(C(=O)c2cccc3c(-c4ccc(F)c(F)c4)coc23)CC1 do in these assays?
PLK1 PBD inh: inactive

Results for CCOC(=O)c1ccc(NC(=S)N(CCN2CCCCCC2)Cc2ccco2)cc1 ?
PLK1 PBD inh: inactive; JMJD2A Tudor inh: inconclusive; G9a inh: 32µM; BAZ2B inh: inactive; VDR inh: inactive; HP1b chromo inh: inactive

What do the screens show for `CCOC(=O)c1ccc(NC(=O)CSc2nc(-c3cccs3)cc(C(F)(F)F)c2C#N)cc1`?
JMJD2A Tudor inh: inactive; G9a inh: inactive; BAZ2B inh: inactive; VDR inh: inactive; HP1b chromo inh: inactive

How did O=c1[nH]cccc1-c1nc2cc(Cl)ccc2n1Cc1ccccc1 do in these assays?
PLK1 PBD inh: inactive; JMJD2A Tudor inh: inactive; G9a inh: 70.8µM; BAZ2B inh: inactive; VDR inh: inactive; HP1b chromo inh: inactive

Results for Cc1cc2c(cc1S(=O)(=O)N1CCCCC1)OCC(=O)N2 ?
PLK1 PBD inh: inactive; JMJD2A Tudor inh: inactive; G9a inh: inactive; BAZ2B inh: 79.4µM!; VDR inh: inactive; HP1b chromo inh: inconclusive

How did CCOC(=O)CCCNC(=O)c1cncc(O)c1 do in these assays?
PLK1 PBD inh: inactive; JMJD2A Tudor inh: inactive; G9a inh: 56µM; BAZ2B inh: inconclusive; VDR inh: inactive; HP1b chromo inh: inactive

What do the screens show for `COc1ccc(NC(=O)CN2CCN(CC(=O)Nc3ccccc3Cl)CC2)cc1Cl`?
PLK1 PBD inh: inactive; JMJD2A Tudor inh: inactive; BAZ2B inh: inactive; VDR inh: inactive; HP1b chromo inh: inactive

How did COC(=O)C1=C(C)N(CC2CCCO2)C(=O)/C1=C\c1ccc(O)cc1 (configuration not stated) do in these assays?
PLK1 PBD inh: inactive; JMJD2A Tudor inh: 35.5µM; G9a inh: inconclusive; BAZ2B inh: inconclusive; VDR inh: inactive; HP1b chromo inh: inconclusive

What do the screens show for `CCN1CCN(c2oc(-c3ccccc3C)nc2S(=O)(=O)c2ccccc2)CC1`?
PLK1 PBD inh: inactive; JMJD2A Tudor inh: inconclusive; G9a inh: 35µM; BAZ2B inh: inconclusive; VDR inh: inactive; HP1b chromo inh: inactive

How did CC1CC1C(=O)OCC(=O)Nc1ccc(N=Nc2ccccc2)cc1 (configuration not stated) do in these assays?
PLK1 PBD inh: inactive; JMJD2A Tudor inh: inactive; G9a inh: 35µM; BAZ2B inh: 28µM; VDR inh: inactive; HP1b chromo inh: inconclusive

How did COc1ccc(NC(=O)CN2C(=O)CC(c3ccco3)Sc3ccccc32)cc1OC (configuration not stated) do in these assays?
JMJD2A Tudor inh: inconclusive; G9a inh: inactive; BAZ2B inh: inconclusive; VDR inh: inactive; HP1b chromo inh: inactive

What do the screens show for `CC(=O)Nc1ccc(-c2csc(N/N=C\c3ccncc3)n2)cc1`?
PLK1 PBD inh: inactive; JMJD2A Tudor inh: inconclusive; G9a inh: 8.91µM; BAZ2B inh: inactive; VDR inh: inactive; HP1b chromo inh: inactive

How did Cc1ccc(C)c(Nc2nnc(-c3ccc(C)c(S(=O)(=O)N4CCN(C)CC4)c3)c3ccccc23)c1 do in these assays?
JMJD2A Tudor inh: inconclusive; G9a inh: 12.6µM; BAZ2B inh: inconclusive; VDR inh: inactive; HP1b chromo inh: inactive

What do the screens show for `CCN(CC)c1ccc(/C=N/N2CCOCC2)c(O)c1`?
PLK1 PBD inh: inactive; JMJD2A Tudor inh: inactive; G9a inh: inconclusive; BAZ2B inh: inactive; VDR inh: inactive; HP1b chromo inh: inactive
